KB-V1 MDR tox: kills drug-selected multidrug resistant KB-V1 cells | hit rate 3.4% among 400,000 | AID 1347076 | KB-V1 MDR cells viability, CellTiter-Glo, 72 h | Potency, µM (doses to about 46.1 µM), actives largely listed as cytotoxic; also: % is scaled to controls: 0 for no effect and ±100 for the full control effect; nearly all actives have a fitted effect of over 60% in size
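Cytotoxicity via CellTiter-Glo luminescence after 72 h compound exposure at 37 degrees C. Cells: drug-selected KB-V1 line, DMEM phenol-red free plus 10% FBS. Compounds tested at multiple concentrations; normalized data fitted to concentration-effect curves.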
MCF10A rerep: inducers of DNA re-replication in MCF 10A breast cells | hit rate 2.9% among 350,000 | MCF 10A DNA re-replication, Hoechst nuclear intensity, 48 h | AID 624296 | Potency, µM (top dose mostly 46.1 µM), for the others: top-dose activity, positive = re-replication, actives largely listed as activators; also: % of control where 0% means no effect; nearly all actives have a fitted effect of over 50% in size
ELG1 repair inh: blocks ELG1-dependent DNA repair in HEK293T cells; HEK293T ELG1-luciferase reporter, luminescence, 16 h; DNA damage induced by 5-fluorouridine; Potency, µM (titrated, usually from 46.1 µM), for inactives: at the highest dose activity change, negative = inhibition, usual class: inhibitors; hit rate 2.3% among 330,000; AID 504467; also: % is scaled to controls: 0 for no effect and ±100 for the full control effect; nearly all actives have a fitted effect of over 55% in size
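Luminescence from the luciferase reporter, measured 30 min after ONE-Glo reagent at room temperature, was the read-out. Beforehand, 2,000 cells per well were exposed for 16 hr at 37 °C to 5-fluorouridine together with compound or vehicle.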
KB-3-1 cytotox: KB-3-1 parental cell cytotoxicity; hit rate 1.4% among 400,000; AID 1347075; Potency, µM (doses to about 46.1 µM), hits mostly cytotoxic; KB-3-1 viability, CellTiter-Glo ATP luminescence, 72 h; also: % is scaled to controls: 0 for no effect and ±100 for the full control effect; nearly all actives have a fitted effect of over 60% in size
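KB-3-1 parental drug-naive adenocarcinoma cells in DMEM/10% FBS, incubated 72 h at 37 C with pin-transferred compounds across a concentration series. Viability by CellTiter-Glo luminescence; concentration-response curves fitted after normalization.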
SW480 rereplic: induces DNA re-replication in SW480 colon adenocarcinoma cells; SW480 DNA re-replication, Hoechst DNA content imaging, 48 h; Potency, µM (top dose mostly 46.1 µM), without a hit: at the highest dose re-replication activation, hits mostly activators; hit rate 1.8% among 340,000; AID 624297; also: % of control where 0% means no effect; nearly all actives have a fitted effect of over 55% in size
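Cells (250 per well) received 23 nL compound or DMSO by pin tool and were kept 48 hr at 37 C, 5% CO2. Nuclei were then stained with Hoechst for 40 min and scanned for DNA content.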
Starred values were filed as active, the others as inactive; i = inactive; ? = inconclusive; . = no result given; ! = not active in a repeat. Only some compounds are listed: those with a hit (about 8.2% of all), similar ones and a draw of the others. Calls follow the shape of the dose curve; as a rule, active = well fitted curve in the direction sought with a large enough effect; inconclusive = small, poorly fitted or top-dose-only effect, or another doubt; inactive = no such curve, though single readings can be large; an effect the other way counts as inactive or inconclusive. Potency is read from the fitted curve at half-maximal effect.

SMILES	KB-V1 MDR tox	MCF10A rerep	ELG1 repair inh	KB-3-1 cytotox	SW480 rereplic
CC(=O)N(Cc1ccccc1)C(CC(=O)NCc1ccccc1)C(=O)O (stereo unspecified)	i	-2%	.	i	-3%
COC(=O)c1ccccc1NC(=O)CC(NCc1ccccc1)C(=O)O (stereo unspecified)	i	0%	.	i	21µM*
COCCCNC(=O)c1ccc2c3c(onc13)-c1ccccc1C2=O	?	?	?	?	2%
COC(=O)[C@@]12C[C@@H](CC(=O)NCC34CC5CC(CC(C5)C3)C4)C(=O)N(Cc3ccccc3)C1=CCC(C)(C)C2	23µM*	.	.	?	.
NC(=O)c1c(NC(=O)CN2CCN(S(=O)(=O)c3ccccc3)CC2)sc2c1CCC2	i	13%	?	i	-2%
Cc1[nH]nc2c1C(c1ccccn1)N(c1ccc(Br)cc1)C2=O (stereo unspecified)	18µM*	-4%	13%	i	-7%
COc1ccc2nc(Nc3nc(CSc4nnc(C)s4)cc(=O)[nH]3)nc(C)c2c1	.	-30%	8%	.	1%
Cc1nc([N+](=O)[O-])c(SCC(N)=O)n1Cc1ccccc1	i	10%	3%	i	0%
CCOC(=O)C1=C(N)n2c(s/c(=C/c3ccco3)c2=O)=C(C(=O)OC)C1c1ccco1 (stereo unspecified)	?	6.5µM*	?	8.2µM*	13µM*
Cc1ccc2c(CN(C)Cc3ccc(OC(F)F)cc3)cc(=O)oc2c1C	16µM*	15%	-14%	?	-13%
O=C(Nc1ccc(S(=O)(=O)N2CCCCC2c2cccnc2)cc1)c1ccc(F)cc1 (stereo unspecified)	i	.	.	?	.
OCCN1CCN(CCCN2c3ccccc3Sc3ccc(Cl)cc32)CC1	?	21µM*!	0%	i	?
CCCCCCN1C=CC(=C/C=C(\C#N)C(=O)OCC)C=C1	8.2µM*	6%	-2%	i	-3%
COc1ccc(C(=O)Nc2ccc(S(=O)(=O)N3CCN(C)CC3)cc2)cc1[N+](=O)[O-]	i	?	-3%	i	-48%
COc1cc(-c2cc(C(=O)Nc3c(Cl)cc(Cl)cc3Cl)c3ccccc3n2)cc(OC)c1OC	i	?	5.2µM*	i	1%
CC(=O)c1c(C(C)=O)c(C)n(-c2cccc([N+](=O)[O-])c2)c1C	i	4%	4%	i	-2%
CCCN1CCN(CCCNC(=O)c2ccc3c(c2)sc2nc(-c4ccc(OCC)cc4)cn23)CC1	?	.	.	18µM*	.
CCN(c1ccccc1)S(=O)(=O)c1ccc(C(=O)Nc2c(C)n(C)n(-c3ccccc3)c2=O)cc1	i	-3%	-5%	i	1%
CC1(C)CC(N2CCCCC2)=CC(=[N+]2CCCCC2)C1	i	24%	?	5.8µM*	-9%
Cc1c(C(=O)NCc2ccc(C(C)C)cc2)sc(=O)n1Cc1ccc(S(=O)(=O)N(C)C)cc1	2.6µM*	.	.	?	.
OCCCNc1nc(-c2ccc(Cl)cc2)nnc1-c1ccc(Br)cc1	i	0%	-21%	23µM*	3%
CC1=CC2C(C(O)CC3(C)C2CC(C)C32OCOC23COCO3)C2(C)C/C(=C\O)C(=O)C=C12 (stereo unspecified)	?	4.6µM*	.	?	15µM*
COc1ccc(CN2CCN(Cc3cc(=O)oc4cc(C)ccc34)CC2)c(OC)c1OC	i	6.5µM*	?	i	10%
NC(=O)c1nn(Cc2ccccc2)c(=O)c2ccccc12	?	-1%	9%	i	-6%
COc1ccc(Cn2ccc3nc(C)c(C(=O)N4CCN(c5ccccc5F)CC4)cc3c2=O)cc1	i	.	.	i	.
SMILES	KB-V1 MDR tox	MCF10A rerep	ELG1 repair inh	KB-3-1 cytotox	SW480 rereplic
COc1ccc(Nc2nc(-c3sc(C)nc3C)cs2)cc1	1.6µM*	?	-17%	5.8µM*	1.5µM*
Cc1ccc(NCCC(=O)c2cccc([N+](=O)[O-])c2)cc1	i	6.5µM*	16%	i	?
Nc1nc2ncc(C(=O)c3cc(Cl)cc(Cl)c3O)cc2s1	i	2%	-14%	i	13%
O=C(CSc1n[nH]c(-c2ccc(Cl)cc2Cl)n1)Nc1ccccn1	16µM*	2%	10%	i	-5%
CCCCC(=O)Nc1sc(C(=O)N(CC)CC)c(C)c1C(=O)OC	i	0%	?	i	-8%
Cc1cc(C=CC#N)cc(C)c1Nc1nc(Nc2ccc3c(c2)OCO3)c2[nH]cnc2n1	?	.	.	18µM*	.
O=C(Nc1cccc(Cl)c1)Nc1nc(-c2ccccc2)cs1	i	0.82µM*	?	i	6%
CCN(CC)c1cc(C)c2cc(NC(=O)c3ccc(Br)o3)ccc2n1	?	9.2µM*	?	?	?
CCCCCn1c(=O)c(-c2nc3ccccc3[nH]2)c(O)c2ccccc21	?	?	7.3µM*	?	18µM*
CCOc1cc(/C=C/c2ccc3cccc([N+](=O)[O-])c3n2)ccc1O	21µM*	?	-23%	12µM*	.
Cc1ccc(N(C)S(=O)(=O)c2ccc(-c3cnc(C4CC4)o3)cc2)cc1	2.9µM*!	?	6%	3.3µM*!	?
C=CCOc1ccc(/C=N/NC(=O)c2cc3c(OC)cc(OC)cc3[nH]2)cc1	i	12%	?	i	-5%
CCCCn1nnc(NC(=O)c2ccc(-c3ccccc3[N+](=O)[O-])o2)n1	i	0%	?	i	12%
CSc1ccccc1NC(=O)Nc1cccc2ccccc12	i	29%	4%	i	3%
O=C(NC(O)C(=O)c1ccccc1)c1ccc(F)cc1 (stereo unspecified)	i	16%	0%	i	5%
c1ccc(COCCN2CCN(CCOCc3ccccc3)CC2)cc1	23µM*	-1%	5%	i	-2%
O=C(c1cnn2c(-c3ccccc3)cc(-c3ccccc3)nc12)N1CCN(Cc2ccccc2)CC1	i	?	.	?	18µM*
CCOc1ccc(/C=C/C(=O)c2ccccc2)cc1OC	i	?	?	i	?
CN(C)S(=O)(=O)c1cc(NC(=O)CNCc2ccc(F)cc2)ccc1Cl	?	-1%	?	?	-3%
CC1CC(=O)N(CC(=O)Nc2ccc(OC(F)(F)F)cc2)c2ccccc2S1 (stereo unspecified)	?	.	.	i	.
